Compounds with a hit are over-represented: about 14% of the library has one in this group of screens.
Pf growth 48h: Primary qHTS for delayed death inhibitors of the malarial parasite plastid, 48 hour incubation | hit rate 5.9% among 310,000 | Potency, µM (highest dose often 28.7 µM), inactives show at the highest dose activity change, negative = inhibition, usual class: inhibitors | P. falciparum luciferase growth in erythrocytes, 48 h; further: potency means the concentration at half of the fitted maximal effect
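Growth was read as firefly luciferase luminescence after a 48 h, 37 C, 5% CO2 exposure of compounds to reporter-bearing P. falciparum cultures (0.1% parasitemia, 2% hematocrit final) in Albumax-supplemented RPMI 1640.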
Pf growth 96h: Primary qHTS for delayed death inhibitors of the malarial parasite plastid, 96 hour incubation; P. falciparum luciferase reporter growth, 96 h; Potency, µM (series often up to 28.7 µM), without a hit: at the highest dose activity change, negative = inhibition, hits mostly inhibitors; hit rate 6.9% among 320,000; further: potency means the concentration at half of the fitted maximal effect
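Luminescence readout: decreased luciferase signal marks inhibited growth of reporter-expressing P. falciparum in infected red cells (2% hematocrit, 0.05% parasitemia final), exposed to compound two generations (96 h, 37 C, 5% CO2).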
Lassa entry inh: qHTS for Inhibitors of binding or entry into cells for Lassa Virus | hit rate 1.2% among 300,000 | Lassa virus pseudotype entry inhibition, cell reporter | AID 540256, 2011 | Potency, µM (highest dose often 37.9 µM), for the others: at the highest dose activity change, negative = inhibition, actives largely listed as inhibitors; calls by dose curve; tested in HEK293 cells; further: potency means the concentration at half of the fitted maximal effect; nearly all actives have a fitted effect of over 50% in size
HCV inhibitor: qHTS Assay for Inhibitors of Hepatitis C Virus (HCV); hit rate 3.4% among 340,000; Huh7.5.1 HCVcc-Cre infection, luciferase reporter, 44 h; Potency, µM (series often up to 41.8 µM), without a hit: top-dose activity change, negative = inhibition, actives largely listed as inhibitors; further: potency means the concentration at half of the fitted maximal effect
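A cell-based infection assay in which seeded cells (1,000 per well) receive test compound after 4 h, are inoculated with HCVcc-Cre at approximately 0.5 moi, and are incubated 44 h before luminescence detection.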
HCMV inh: qHTS Assay for inhibitors of the human cytomegalovirus (HCMV); HFF cells, HCMV-luciferase reporter, 72 h; active compounds read low; activity change, negative = inhibition, % at 57.5 µM; hit rate 4.5% among 410,000; AID 1259415, 2018; in the data active means activity change below about -60%; inconclusive means no clear call, values can overlap the other calls; inactive means above about -39%
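HFF cells seeded 16 h at 37C, treated with compounds, infected with luciferase-reporter HCMV at MOI 1 PFU/cell; luciferase read at 72 h post infection, normalized to buffer-only and Salinomycin controls.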
MARV entry inh: qHTS for inhibitors of binding or entry into cells for Marburg Virus. Marburg virus pseudotyped entry inhibition, cell reporter. AID 540276, 2011. hit rate 1.8% among 300,000. Potency, µM (top dose mostly 37.8 µM), for the others: top-dose activity change, negative = inhibition, hits mostly inhibitors; calls by dose curve; tested in HEK293 cells; further: potency means the concentration at half of the fitted maximal effect
Starred values were filed as active, the others as inactive; u = inconclusive; x = no result given; + = active, no number; [ ] = remark or other dose. Unless noted, the call rests on the fitted dose curve; in most records, active means well fitted inhibition curve with a large enough effect; inconclusive means small, poorly fitted or top-dose-only effect, or another doubt; inactive means no such curve, though single readings can be large or run the other way. On the % scale 0 is the no-effect control and ±100 the full control effect.

SMILES	Pf growth 48h	Pf growth 96h	Lassa entry inh	HCV inhibitor	HCMV inh	MARV entry inh
OCC[C@H]1C[C@H](O)[C@@H](O)[C@]2(CCc3ccccc3CO2)O1	u	26%	x	0.56µM*	6	x
CCOc1ccc(-n2cc(C(=O)N3CCC(C)CC3)c3cc(OC)c(OC)cc3c2=O)cc1	9.3µM*	77%	-6%	-12%	-18	-12%
Fc1cc(NCc2ccccc2)nc(NCc2ccccc2)n1	28%	u	8%	4%	78	9%
COc1ccc(Br)cc1CNC(=O)CCCn1c(=O)c2cccn2c2cccnc21	x	x	-4%[46.1 µM]	x	-17	x
O=C(NCCc1ccccc1)Nc1cccc(Cl)c1	-4%	2.9µM*	-12%	-4%	-2	u
CC/C(=N/NS(=O)(=O)c1ccc(Cl)cc1)c1ccc(O)cc1	14%	29%	-19%	22%	26	-18%
COc1cc(C)c(NC(=O)COc2cccc3c2OC(C)(C)C3)cc1OC	-19%	u	x	10µM*	x	x
CCN1CCCc2cc(CN(CCN3CCOCC3)C(=S)Nc3ccc(OC)c(Cl)c3)ccc21	u	19µM*	x	-17%	-32	x
O=C(CN(Cc1ccccc1)C(=O)CCC(=O)Nc1nccs1)NCC1CCCO1 (configuration not stated)	-21%	13%	u	4%	-13	-5%
CCn1c2ccccc2c2cc(NC(=O)CSc3nnc(-c4ccccc4)o3)ccc21	-16%	x	u	7.1µM*	-28	-19%
COc1ccc2c3c(n(C)c2c1)[C@@H](CO)N(C(=O)c1cnccn1)CC31CN(C(C)=O)C1	x	x	x	x	2	x
NC(=O)C1CCCN(C(=S)Nc2cccc3ccccc23)C1 (configuration not stated)	3%	13µM*	u	-5%	6	u
O=C(Cc1ccccc1)N1CCc2[nH]nc(-c3ccccc3)c2C1	-2%[0.00184 µM]	3%	11µM*	-8%	-9	u
CC(=O)c1c(C)[nH]c(C(=O)Nc2cccc(C(F)(F)F)c2)c1C	4.1µM*	1.9µM*	0%	u	u	u
COc1cccc(CNC(=O)Cn2ncn3nc(-c4cccs4)cc3c2=O)c1	x	x	5%[46.1 µM]	x	-2	-26%[46.1 µM]
COc1ccccc1CN(Cc1cc2cc(C)ccc2[nH]c1=O)Cc1nnnn1Cc1ccco1	12µM*	3.3µM*	u	13µM*	-4	13µM*
FC(F)Oc1ccc(NC(=S)NCc2cccnc2)cc1	u	1%	x	-19%	-4	-3%[46.1 µM]
O=C(NC1CCCC1)c1nc2ccccc2nc1-c1ccc(F)c(F)c1	x	x	x	x	64	x
COc1ccc(NC(=O)Cn2c(=O)n(-c3ccc(C)c(C)c3)c(=O)c3c(C)c(C)sc32)cc1	x	x	-4%[46.1 µM]	x	-16	4%[46.1 µM]
O=C(OCc1ccccc1)c1cc(S(=O)(=O)N2CCCCC2)ccc1N1CCOCC1	u	12µM*	u	u	-23	u
O=S(=O)(c1ccc(Br)cc1)c1cnc2ccccc2n1	u	12µM*	u	u	u	u
Cn1nnc(NC(=S)NC(=O)c2cc(Cl)ccc2Cl)n1	8.3µM*	4.1µM*	x	21%	+	x
Cc1ccc(NC(=O)CN2C(=O)CSc3ccc(S(=O)(=O)N4CCCC4)cc32)c(C)c1	x	x	2%[46.1 µM]	x	8	x
CCOc1cc(C(=O)Nc2ccc(NC(C)=O)cc2)ccc1OCC(=O)N1CCCCC1	-19%	12µM*	u	u	-9	-1%
Cc1ccc(N2C(=O)N(CC(=O)NCc3ccccc3Cl)C(=O)C2C)cc1 (configuration not stated)	10µM*	-9%	u	u	1	u
SMILES	Pf growth 48h	Pf growth 96h	Lassa entry inh	HCV inhibitor	HCMV inh	MARV entry inh
COC(=O)C1=CN(Cc2ccc(C)cc2)C=C(C(=O)OC)C1c1ccc(F)c(F)c1	6.6µM*	15%	u	u	x	u
O=C(c1ccc2c(c1)N(Cc1ccc(F)cc1)C(=O)c1ccccc1S2)N1CCC2(CC1)OCCO2	x	x	u	x	-10	x
COc1cccc(CNC(=O)c2c(C)oc3ncnc(N4CCOCC4)c23)c1	x	x	u	x	-13	x
O=C(CSc1nc(=O)n(Cc2ccco2)c2c1CCC2)NCc1ccc(Cl)cc1	x	x	-7%[46.1 µM]	x	8	x
COc1ccc(-c2coc3cc4oc(=O)cc(C)c4cc23)cc1F	0%	u	u	u	-63*	u
O=C(CNC(=O)c1ccc(Br)cc1)OC1CCOC1=O (configuration not stated)	x	x	x	x	-21	x
CC1(C)C2CC=C(/C=N/NC(=O)c3ccccc3O)C1C2 (configuration not stated)	-20%	-24%	17%	-6%	97	u
CC(=O)CSc1nc2ccc(Nc3nc(N4CCOCC4)nc(N4CCOCC4)n3)cc2s1	u	6.6µM*	-13%	32µM*	-13	u
CN(C)C(=O)c1nc2ccccc2s1	33%	19%	u	8%	30	u
COc1cc2c(cc1OC)CN(CC(=O)Nc1ccc(C)c(S(=O)(=O)N3CCOCC3)c1)CC2	u	12µM*	x	13%	3	x
Cc1cccc(-n2ccnc2SCC(=O)Nc2cccc(S(=O)(=O)NC3=NCCC3)c2)c1C	10µM*	-21%	-9%	13%	-23	-9%
CCOC(=O)c1c(C)[nH]c(C=O)c1Cc1cccc(Cl)c1	2%	23%	6.3µM*	20%	-36	u
COc1ccc(NS(=O)(=O)c2cccc(C(=O)N/N=C/c3cn(-c4ccccc4)nc3-c3ccc(OC)cc3)c2)cc1	2.3µM*	u	x	-16%	-28	x
CN(C)c1ccc(/C=C2\C(=O)Nc3ccccc32)cc1	x	x	u	x	x	2µM*
COc1ccc(NC(=O)CSc2nc(-c3cc(OC)c(OC)c(OC)c3)[nH]c2-c2ccc(F)cc2)cc1	x	x	-24%[46.1 µM]	x	128	u
O=[N+]([O-])c1ccc(C=NNc2ccc(S(=O)(=O)O)cc2)cc1	x	x	0%[46.1 µM]	5%	-11	19%[46.1 µM]
CCCCCCCCN1C(=O)[C@H](CC(=O)N2CCN(C(=O)c3ccco3)CC2)C[C@@]2(C(=O)OCC)CCCC=C12	x	x	x	x	-10	x
COc1ccc(C2(c3ccc(OC)cc3)NC(=O)N(CC(=O)Nc3ccc(C(=O)N(C)C)cc3)C2=O)cc1	u	u	-14%	-13%	-66*	18%
COc1cc(OC)cc(C(=O)NCc2ccc3[nH]c(C)cc3c2)c1	9.3µM*	19µM*	x	-7%	15	x
Cc1cnc2c(c1)C(=O)c1ccccc1-2	21%	2%	x	8%	1	x
